# Inconclusive results are not listed. Entries that show only a call come without a potency. Active and inactive are the calls of the source. Calls follow the shape of the dose curve; as a rule, active = well fitted inhibition curve with a large enough effect; inconclusive = small, poorly fitted or top-dose-only effect; inactive = flat fitted curve, though single readings scatter.
# Experiments:
# Assay in all cases: qHTS profiling for inhibitors of Plasmodium falciparum proliferation (AID 504749); also: nearly all actives have a fitted effect of over 60% in size
# Conditions in all cases: P. falciparum in erythrocytes, SYBR Green DNA, 72 h; series mostly up to 28.7 µM
# [1] = system: CP191
# How it was run: (§1)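 Quantitative HTS: compounds pinned into medium, infected erythrocytes added (0.3% parasitemia, 2.5% hematocrit), 72 h culture at 37 C under 5% CO2. Saponin/Triton lysis with SYBR Green I, overnight RT, then fluorescence read.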
# [2] = system: CP194
# How it was run: as §1
# [3] = system: CP201
# How it was run: as §1
# [4] = system: CP203
# How it was run: as §1
# [5] = system: CP211
# How it was run: as §1
# [6] = system: CP215
# How it was run: as §1
# [7] = system: CP217
# How it was run: as §1
# [8] = system: CP237
# How it was run: as §1
# [9] = system: CP238
# How it was run: as §1
# [10] = system: CP247
# How it was run: as §1
# [11] = system: CP252
# How it was run: as §1
# [12] = system: CP256
# How it was run: as §1
# [13] = system: CP192
# How it was run: as §1
# [14] = system: CP250
# How it was run: as §1
# [15] = system: CP260
# How it was run: as §1
# [16] = system: CP262
# How it was run: as §1
# [17] = system: CP265
# How it was run: as §1
# [18] = system: CP266
# How it was run: as §1
# [19] = system: CP268
# How it was run: as §1
# [20] = system: CP269
# How it was run: as §1
# Potency is read from the fitted curve at half-maximal effect.
SMILES,Potency [1],Potency [2],Potency [3],Potency [4],Potency [5],Potency [6],Potency [7],Potency [8],Potency [9],Potency [10],Potency [11],Potency [12],Potency [13],Potency [14],Potency [15],Potency [16],Potency [17],Potency [18],Potency [19],Potency [20]
Oc1c(Cl)cc(Cl)c(Cl)c1Cc1c(O)c(Cl)cc(Cl)c1Cl,8.91 µM (active),10.7 µM (active),10.7 µM (active),7.57 µM (active),12 µM (active),7.57 µM (active),8.91 µM (active),11.2 µM (active),10 µM (active),8.91 µM (active),8.91 µM (active),inactive,,,,,,,,
CC(C)=CCOc1ccc(/C=C/C(=O)c2ccc(OCC=C(C)C)cc2OCC(=O)O)cc1,inactive,,inactive,inactive,inactive,,inactive,inactive,inactive,inactive,inactive,inactive,inactive,inactive,inactive,inactive,inactive,inactive,inactive,inactive
O=C(O)CCNC(=O)c1ccccc1,inactive,inactive,inactive,inactive,inactive,inactive,inactive,inactive,inactive,inactive,inactive,inactive,,inactive,inactive,inactive,inactive,,inactive,inactive
NC(N)=NN=C(/C=C/c1ccc([N+](=O)[O-])o1)/C=C/c1ccc([N+](=O)[O-])o1,10 µM (active),,,,,,,3.55 µM (active),,7.08 µM (active),,,,11.2 µM (active),3.55 µM (active),inactive,,,,
CCCc1ncc(C[n+]2ccccc2C)c(N)n1,inactive,inactive,inactive,inactive,inactive,,inactive,inactive,inactive,inactive,inactive,inactive,inactive,inactive,inactive,,inactive,inactive,inactive,inactive
C#C[C@]1(OC(C)=O)CC[C@H]2[C@@H]3CCC4=C/C(=N/O)CC[C@@H]4[C@H]3CC[C@@]21CC,inactive,inactive,inactive,inactive,inactive,inactive,inactive,inactive,inactive,inactive,inactive,inactive,,inactive,inactive,inactive,inactive,inactive,inactive,inactive
O=C(O)c1ccc(S(=O)(=O)N(Cl)Cl)cc1,inactive,inactive,,inactive,inactive,inactive,inactive,inactive,inactive,inactive,inactive,inactive,inactive,inactive,inactive,,inactive,inactive,inactive,inactive
CC(=O)NCCCCCC(=O)O,inactive,inactive,inactive,inactive,,inactive,inactive,inactive,inactive,inactive,inactive,inactive,inactive,,inactive,inactive,inactive,inactive,inactive,inactive
O=C(O)CCc1nc2ccccc2[nH]1,,,,,,,,,inactive,inactive,,inactive,,,,,inactive,,,
CN1CCN(c2c(F)cc3c(=O)c(C(=O)O)cn4c3c2SCC4)CC1,,inactive,inactive,inactive,,,,,inactive,inactive,,,inactive,inactive,,inactive,,inactive,,
CCN(CC)CCOc1ccc2c(c1)C(=O)c1cc(OCCN(CC)CC)ccc1-2,,,,,,,,12.6 µM (active),,,,11.2 µM (active),,,,inactive,,,,
COC(=O)C(c1ccccc1Cl)N1CCc2sccc2C1 (centres undefined),,,,,,,,,,inactive,,,,,,,,,,
CC(=O)O[C@]1(C(C)=O)CC[C@H]2[C@@H]3C=C(Cl)C4=CC(=O)CC[C@]4(C)[C@H]3CC[C@@]21C,,,,,,,,,,,,,,,,,,10.7 µM (active),16.9 µM (active),
COc1cc(N)c(Cl)cc1C(=O)NC1CCN(Cc2ccccc2)CC1,,inactive,inactive,inactive,inactive,inactive,inactive,inactive,inactive,inactive,inactive,inactive,inactive,inactive,inactive,inactive,inactive,inactive,inactive,inactive
COc1ccc(C(=O)c2ccccc2O)c(O)c1,,inactive,inactive,inactive,inactive,,,,inactive,inactive,,inactive,inactive,inactive,inactive,inactive,,inactive,inactive,inactive
CN1CCN(CCC(=O)N2c3ccccc3Sc3ccc(C(F)(F)F)cc32)CC1,,inactive,inactive,,,inactive,inactive,,,,,inactive,inactive,inactive,inactive,,inactive,,inactive,inactive
CN1CCc2cccc3c2[C@H]1Cc1ccc(O)c(O)c1-3,,,,,,,,6.31 µM (active),,,,,,8.91 µM (active),11.2 µM (active),,,8.49 µM (active),,16.9 µM (active)
CO[C@]12C[C@@H](COC(=O)c3cncc(Br)c3)CN(C)[C@@H]1Cc1cn(C)c3cccc2c13,,inactive,inactive,,inactive,,inactive,,,,inactive,inactive,inactive,inactive,,,inactive,inactive,,inactive
CN1CCN(C2=Nc3ccccc3Sc3ccc(Cl)cc32)CC1,,,,,inactive,,,,inactive,inactive,inactive,inactive,inactive,inactive,,,,inactive,inactive,
CN1CCC[C@@H]1CCO[C@](C)(c1ccccc1)c1ccc(Cl)cc1,,,inactive,,inactive,inactive,,,inactive,,,inactive,inactive,,inactive,inactive,inactive,,,

# Reference: PubChem BioAssay (NCATS)
